The whole screen tested about 360,000 compounds, of which about 7,500 (2.1%) were called active. Not shown: some 20% with an inconclusive outcome. Calls follow the shape of the dose curve; as a rule, active = well fitted inhibition curve with a large enough effect; inconclusive = small, poorly fitted or top-dose-only effect, or effect the other way; inactive = flat fitted curve, though single readings scatter. Shown is part of a subset that was picked to be rich in actives.
% is scaled to controls: 0 for no effect and ±100 for the full control effect; potency is read from the fitted curve at half-maximal effect.

A short description of the assay: Nrf2 qHTS screen for inhibitors. Also: nearly all actives have a fitted effect of over 60% in size. The note with it: A549 ARE-Fluc reporter, luciferase luminescence, 18-24 h; series mostly up to 46 µM; activity change, negative = inhibition: at the top concentration. The method in brief: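 A549 ARE_Fluc cells, 5000/well, 5% FBS OPTI-MEM; compounds in dose-response, 18-24 h at 37 °C/5% CO2; CellTiter-Fluor viability read (Ex 405/Em 525), then BugLite luciferase luminescence = Nrf2 activity.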
Take `CCCCCCSc1ccc(-c2nc3ccc(Cl)cn3c2NCc2ccccc2)cc1`: the “activity change, negative = inhibition” value is 6.14% (inactive).

With `COc1ccc(CCNc2nc(-c3cccc(NC(C)=O)c3)cs2)cc1OC`, the “activity change, negative = inhibition” value is -6.15% (inactive).

As for `O=C(Nc1cccc(NC(=O)c2cccc(F)c2)c1)c1ccccc1`, the “activity change, negative = inhibition” value is -21.7% (inactive).

In the case of `O=[N+]([O-])c1cc(S(=O)(=O)Nc2cccc(Cl)c2)ccc1N=Nc1c(O)[nH]c2ccccc12`, the Potency is 20.6 µM (active).

In the case of `CCC1(C)Cc2c(sc3nc(SC)[nH]c(=O)c23)CO1` (stereo not drawn), the “activity change, negative = inhibition” value is -5.53% (inactive).

Take `COc1cc(C(=O)N(C)Cc2cccc(OC)c2OC)ccc1OCC(=O)Nc1cccc(C(F)(F)F)c1`: the Potency is 25.9 µM (active).

In the case of `COc1ccc2sc(-c3ccc(N(C)C)cc3)c(C#CCO)c2c1`, the “activity change, negative = inhibition” value was -17.9% (inactive).

With `CC1=CC(C)(C)N(C(=O)CSc2nnc(-c3ccccc3)o2)c2ccc(C)cc21`, the Potency is 25.9 µM (active).

On to `CCc1nc(Nc2ccc(NC(C)=O)cc2)c2oc3ccccc3c2n1`, for which the “activity change, negative = inhibition” value was -11.3% (inactive).

As for `O=C(c1ccccc1F)N1CCC(c2nc3c(nnn3Cc3cccc(F)c3)c(=O)[nH]2)CC1`, the “activity change, negative = inhibition” value was -16.8% (inactive).

Consider `Cc1ccc(-c2csc(NC(=O)c3cnccn3)n2)cc1C`, for which the “activity change, negative = inhibition” value is 15.5% (inactive).

For `O=S(=O)(Nc1ccc2nc(-c3cccc(Cl)c3)oc2c1)c1ccccc1`, the “activity change, negative = inhibition” value was -21.7% (inactive).

As for `CCOC(=O)c1ccc(NC(=S)N2CCN(c3ccccn3)CC2)cc1`, the “activity change, negative = inhibition” value was 2.57% (inactive).

Turning to `Cc1ccccc1NC(=O)CSC(=O)c1ccccc1`, the “activity change, negative = inhibition” value is 18.1% (inactive).

With `CCN(CC)S(=O)(=O)c1ccc(NC(=O)c2cnc(C)cn2)cc1`, the “activity change, negative = inhibition” value is -2.49% (inactive).

For `CCC(=O)NC(Nc1nc2ccc(C)cc2s1)(C(=O)OC)C(F)(F)F` (stereo not drawn), the “activity change, negative = inhibition” value is 4.39% (inactive).

As to `Cc1nn(-c2ccccc2)c(C)c1NC(=O)CCl`, the “activity change, negative = inhibition” value is -1.19% (inactive).

`Cc1ccc2oc3c(c(=O)c2c1)C(c1ccc(O)cc1)N(Cc1ccc2c(c1)OCO2)C3=O` (stereo not drawn): the “activity change, negative = inhibition” value was -8.81% (inactive).

For `CC(=O)NCC(=O)NC1CCCc2c1cnn2-c1ccccc1F` (stereo not drawn), the “activity change, negative = inhibition” value is 19.1% (inactive).

In the case of `O=C(O)/C=C\C(=O)Nc1ccc(OCc2ccccc2)cc1`, the “activity change, negative = inhibition” value was 18.1% (inactive).

Regarding `Cc1cc(N)n(-c2ccc(S(=O)(=O)N3CCCC3)cc2[N+](=O)[O-])n1`, the “activity change, negative = inhibition” value was 5.75% (inactive).

`O=C(CN1C(=O)COc2ccc(S(=O)(=O)N3CCCCCC3)cc21)N1CCN(c2cccc(C(F)(F)F)c2)CC1`: the “activity change, negative = inhibition” value was 0.38% (inactive).

Turning to `CSC(=S)N/N=C/c1c[nH]c2ccccc12`, the “activity change, negative = inhibition” value is 3.83% (inactive).

With `C/C(=N\OCC(=O)O)c1ccc(Cl)cc1`, the “activity change, negative = inhibition” value was 1.65% (inactive).

Consider `C=CC[C@@H](CC(=O)N[C@H](CO)Cc1ccccc1)C(=O)N[C@@H](COC(=O)[C@@H](CC=C)Cc1ccc(F)cc1)Cc1c[nH]c2ccccc12`, for which the “activity change, negative = inhibition” value was 5.43% (inactive).

As for `Cc1cccc(-n2nc3c(c2NC(=O)c2ccc(Br)o2)CSC3)c1C`, the “activity change, negative = inhibition” value was -10.6% (inactive).

Consider `CC(C)OCCCNC(=O)c1cc(Sc2ccc(F)cc2)nc2ccccc12`, for which the “activity change, negative = inhibition” value was -13.6% (inactive).

`OCCCNc1nccc(-c2cc(Nc3cccc(Cl)c3)ncn2)n1`: the Potency was 2.06 µM (active).

`C=CCOC(=O)C1=C(C)NC(C)=C(C(=O)OCC=C)C1c1cccs1`: the Potency was 20.6 µM (active).

For the compound `Cc1ccc(NC(=O)CN2C(=O)CC(C)Sc3ccccc32)c(C)c1` (stereo not drawn), the “activity change, negative = inhibition” value was -11.2% (inactive).

Turning to `C=CCSc1nc2ccccc2[nH]1`, the “activity change, negative = inhibition” value is 7.89% (inactive).

For `CSc1ncc(Sc2ccccc2)c(C(=O)O)n1`, the “activity change, negative = inhibition” value is 0.799% (inactive).

Take `Cc1cccc(S(=O)(=O)c2cn(Cc3ccccc3)c3cc(N4CCOCC4)c(F)cc3c2=O)c1`: the “activity change, negative = inhibition” value is -18.8% (inactive).

On to `COc1ccccc1NC(=O)c1oc2ccccc2c1NC(=O)C(C)C`, for which the “activity change, negative = inhibition” value is -28.5% (inactive).

`CC(Sc1oc(-c2ccco2)nc1S(=O)(=O)c1ccc(Br)cc1)c1ccccc1` (stereo not drawn): the activity change, negative = inhibition was 8.26% [at 9.27 µM] (inactive).

In the case of `O=C(CCS(=O)(=O)c1ccc2c(c1)NC(=O)CO2)Nc1cccc(C(F)(F)F)c1`, the “activity change, negative = inhibition” value was 2.09% (inactive).

For the compound `CN(C)c1ccc(-n2cccc2/C=C2/SC(=Nc3ccc(F)cc3)NC2=O)cc1`, the “activity change, negative = inhibition” value is -10.4% (inactive).

On to `Cc1ccccc1-n1c(SCC(=O)NCc2cccs2)nnc1-c1ccncc1`, for which the “activity change, negative = inhibition” value is 18.3% (inactive).

As to `Cc1cccc(C(C)C)c1NC(=O)C(NS(=O)(=O)c1cccc2nsnc12)c1ccccc1` (stereo not drawn), the “activity change, negative = inhibition” value was 4.2% (inactive).

For the compound `Cn1c(=O)[nH]c(=O)c2c1nc(NCCc1ccccc1)n2Cc1ccc(F)cc1`, the “activity change, negative = inhibition” value is -17.7% (inactive).

Take `O=C(CCN1c2ccccc2Sc2ccccc21)Nc1ccccc1`: the “activity change, negative = inhibition” value is -4.56% (inactive).

For `COc1ccc(CCNc2cc(N3CCN(C(=O)c4ccccc4OC)CC3)ccc2[N+](=O)[O-])cc1OC`, the Potency is 5.8 µM (active).

As to `COc1cc(CC(=O)Nc2nc(-c3ccc(F)c(F)c3)cs2)cc(OC)c1OC`, the Potency was 11.6 µM (active).

As to `CCCN(C(=O)COC(=O)CNS(=O)(=O)c1ccc(NC(C)=O)cc1)C1CCS(=O)(=O)C1` (stereo not drawn), the “activity change, negative = inhibition” value is 12.7% (inactive).

`CC(C)Cn1c(=O)c2ccccc2n2c(-c3cccc(Cl)c3)nnc12`: the “activity change, negative = inhibition” value was 0.39% (inactive).

As to `COc1ccc(CNC(=O)COc2ccccc2C(=O)c2cnn(-c3ccccc3)c2)cc1OC`, the “activity change, negative = inhibition” value is -7.75% (inactive).

Take `C#CCOc1ccc(C2CC(=O)Nc3c2c(C)nn3-c2nc(C)cc(C)n2)cc1` (stereo not drawn): the “activity change, negative = inhibition” value was 6.44% (inactive).

On to `O=C(Nc1ccc(OC(F)(F)F)cc1)C1CCCN(S(=O)(=O)c2ccc(Br)s2)C1` (stereo not drawn), for which the “activity change, negative = inhibition” value is -12.6% (inactive).

Consider `O=C(c1ccc(C(F)(F)F)cc1)N1CCC(c2nc(-c3ccc(S(=O)(=O)N4CCCC4)cc3)no2)CC1`, for which the Potency is 7.31 µM (active).

Take `COc1ccc(NC(=O)COC(=O)CNC(=O)C2CCCCC2)cc1`: the “activity change, negative = inhibition” value is 4.96% (inactive).

In the case of `CCC(C)N1C(=O)S/C(=C/c2ccc(Sc3nc4ccccc4[nH]3)o2)C1=O` (stereo not drawn), the Potency is 0.731 µM (active).

As for `COc1cccc(CNCCSc2nnnn2C)c1OCc1ccccc1Cl`, the “activity change, negative = inhibition” value is -11.2% (inactive).

For `CN(CC(=O)NCC(c1ccccc1)N1CCCC1)S(=O)(=O)c1ccc(Cl)cc1` (stereo not drawn), the “activity change, negative = inhibition” value is 13.6% (inactive).

With `CC(C)[C@@H](C(=O)OCC(=O)c1ccc2c(c1)NC(=O)CO2)N1C(=O)c2ccccc2C1=O`, the “activity change, negative = inhibition” value was -8% (inactive).

Regarding `FC(F)(F)c1ccc(-c2cccc3c2C2CC3CCN2Cc2ccccc2)cc1` (stereo not drawn), the “activity change, negative = inhibition” value was -5.75% (inactive).

As for `O=C(Nc1nnc(S(=O)(=O)N2CCCc3ccccc32)s1)c1cccc(F)c1`, the “activity change, negative = inhibition” value is 6.53% (inactive).

For the compound `CCCOc1ccc(Cc2c(Cl)nc(SC)nc2NC)cc1`, the Potency was 2.06 µM (active).

For the compound `Cc1ccc(C)c(Cn2c(C)c(CNCc3ccc(F)cc3)c(C(=O)O)c2C)c1`, the “activity change, negative = inhibition” value was -8.89% (inactive).

Turning to `O=C(CSc1nc2ccccc2[nH]1)Nc1nc(-c2ccccc2)c(-c2ccccc2)o1`, the “activity change, negative = inhibition” value is 18.4% (inactive).

As for `COc1ccc2[nH]c(C(=O)N3CCN(C)CC3)c(C)c2c1`, the “activity change, negative = inhibition” value was 21.1% (inactive).

On to `COc1cc(/C=C/C(=O)OCC(=O)N2CCOCC2)ccc1OCC#N`, for which the “activity change, negative = inhibition” value was 9.99% (inactive).

With `COc1cc(CNCCSc2nnnn2C)ccc1OCc1ccc(Cl)cc1Cl`, the “activity change, negative = inhibition” value was -13.7% (inactive).

For the compound `CC1=Nc2cc(C(=O)N3CCC(C)CC3)ccc2Sc2ccc(Cl)cc21`, the Potency was 16.4 µM (active).
